# Measured values published in ChEMBL document CHEMBL1157539, “Thousands of chemical starting points for antimalarial lead identification” (Nature, 2010).
# Legend:
# Format in all cases: functional
# Plasmodium falciparum [1] = test: GSK_TCMDC: Inhibition of Plasmodium falciparum 3D7 in whole red blood cells, using parasite LDH activity as an index of growth. Test compounds present at 2uM
# Plasmodium falciparum [2] = test: GSK_TCMDC: Inhibition of Plasmodium falciparum Dd2 in whole red blood cells, using parasite LDH activity as an index of growth. Test compounds present at 2uM
# HepG2 = test: GSK_TCMDC: Percent inhibition of human HepG2 cell line. Test compounds present at 10uM.
Structure (SMILES),Inhibition (Plasmodium falciparum [1]) [%],Inhibition (Plasmodium falciparum [2]) [%],Inhibition (HepG2) [%]
Cl.N=c1c2c(n(Cc3cccc(Cl)c3)c3c1CCC3)CCCC2,97,86,0
CC(C)(C)c1ccc(NC(=O)c2ccc(CN3CCCN(CC4CCCCC4)CC3)cc2)cc1.O=C(O)C(F)(F)F,99,64,54
CCOC(=O)N1CCN(CCCNc2c3ccc(Cl)cc3nc3ccc(OC)cc23)CC1,100,100,52
CCc1cn2c3c(cc(C(=O)N[C@@H](Cc4ccccc4)[C@H](O)CNC4CCOCC4)cc13)N(C(C)C)S(=O)(=O)CC2.O=CO,98,99,0
Cc1cccc2nc(-c3ccc(-c4ccc(CN5CCN(CC6CCCN(C)C6)CC5)cc4)cc3)[nH]c12.O=C(O)C(F)(F)F (centres undefined),100,99,91
CCCN(CC1CC1)c1ncc(-c2cccc(CNCCC3CCCN3C)c2)cn1 (centres undefined),98,43,77
CCOC(=O)c1cccc(NC(=O)Nc2cc(C)nc3ccccc23)c1,100,90,14
COc1ccc(C2CCN(CCCCNC(=O)c3ccc(NC(=O)c4ccc(Cl)cc4)cc3)CC2)cc1Cl,97,75,28
COc1ccc(-c2ccc(NC(=O)c3cccc(Cl)c3)cc2)cc1CN1CCCC1.O=C(O)C(F)(F)F,100,84,35
COC(=O)CCCCOc1c(OC)cc(Cc2cnc(N)nc2N)cc1OC,93,0,0
Cl.N=c1n(CCN2CCCCC2)c2ccccc2n1CC(O)c1cccc(Br)c1 (centres undefined),86,33,25
CN(C)CC1c2[nH]c3ccccc3c2CCN1C(=O)Nc1ccc(Cl)c(Cl)c1.Cl (centres undefined),90,32,99
O=C(Nc1ccc(C(=O)Oc2ccc(-c3ccccc3)cc2)cc1)N[C@@H](Cc1ccc(O)cc1)C(=O)NC1CCN(Cc2ccc(O)cc2)C1.O=C(O)C(F)(F)F (some centres undefined),94,60,0
O=C(NCCCCN1CCC(c2ccc3c(c2OCCN2CCCC2=O)CCCC3)CC1)c1ccc(-c2ccc(C(F)(F)F)cc2)cc1,88,1,56
CCn1ncc2c(N3CCCC3=O)cc(C(=O)N[C@@H](Cc3ccccc3)[C@H](O)CNC(C)(C)c3cccc(C(F)(F)F)c3)cc21,98,99,10
CC(C)N1CCC(N(Cc2ccc(-c3ccc(C(F)(F)F)cc3)cc2)C(=O)Cn2c(CCc3cccc(F)c3F)cc(=O)c3ccccc32)CC1.O=C(O)C(O)C(O)C(=O)O,99,73,50
CCn1c(C=Cc2cc(Br)ccc2O)nc2ccccc2c1=O,95,95,6
O=C(/C=C/c1ccc(Cl)cc1)NCCCCCN1CCC(c2c[nH]c3ccccc23)CC1,99,15,42
COC(=O)c1ccc2nc(-c3ccc(C(=O)NC4CCN(Cc5ccccc5)CC4)s3)[nH]c2c1,99,71,0
CN(C)c1cccc(-c2cnc3ccc(NCc4cccc(Cl)c4)nn23)c1,99,98,11

Structure (SMILES),Inhibition (Plasmodium falciparum [1]) [%],Inhibition (Plasmodium falciparum [2]) [%],Inhibition (HepG2) [%]
Cc1[nH]c(-c2ccc(F)cc2)cc1C(=O)NC1CCN(Cc2ccccc2)CC1,84,9,6
Cc1cc(N(CCO)CCCN2CCCCC2)nc(Nc2ccc(Cl)cc2)n1.Cl,100,18,12
CCOc1ccc2c(=NN=Cc3ccccn3)cc(C)[nH]c2c1,98,1,19
CN(C)c1ccc(-c2cscc2C(=O)NC2CCCN(Cc3cccnc3)C2)cc1.O=C(O)C(F)(F)F (centres undefined),89,70,5
CCCCCc1cc(OC(C)=O)c2c(c1)OC(C)(C)C=C2C1=CCN(Cc2ccccc2)CC1.O=C(O)/C=C/C(=O)O,97,88,14
Nc1ccc2[nH]cc(C3CCN(CC4CCC(NC(=O)/C=C/c5ccc(Cl)c(Cl)c5)CC4)CC3)c2n1 (centres undefined),100,93,18
C=C(NC(=O)C1CCCCC1)C(=O)OC,93,3,15
CC(CCc1ccccc1)NCC(O)c1ccc2c(c1)S(=O)(=O)c1ccccc1N2 (centres undefined),95,4,17
CN1CCC(C(=O)Nc2cccc(-c3ccc(-c4nc5cc(C(F)(F)F)ccc5[nH]4)s3)c2)CC1,100,95,29
O=C(/C=C/c1ccc(Cl)cc1)NCCCCCN1CCC(C(=O)Nc2ccc(Cl)c(Cl)c2)CC1,100,0,47
O=S(=O)(c1ccccc1C(F)(F)F)C1CC2CCC(C1)N2S(=O)(=O)c1ccc(Cl)c(C(F)(F)F)c1 (centres undefined),97,99,4
CC(Oc1cc(-n2cnc3ccc(NC(=O)CCN4CCCCC4)cc32)sc1C(N)=O)c1ccccc1Cl (centres undefined),99,98,95
N#Cc1cccc(C(=O)NC2CCN(CCCCCNC(=O)/C=C/c3ccc(Cl)c(Cl)c3)CC2)c1,100,0,11
CS(=O)(=O)Nc1ccc2c(C3CCN(CCC4CCN(C(=O)/C=C/c5ccc(Cl)c(Cl)c5)CC4)CC3)c[nH]c2c1,99,63,35
CCCCCC(C)C(C)c1cc(O)c2c(c1)OC(C)(C)C=C2c1cc[n+]([O-])cc1 (centres undefined),91,2,11
CCc1ccnc2c(N3CCCC3=O)cc(C(=O)N[C@@H](Cc3ccccc3)[C@H](O)CNC3CCOCC3)cc12.O=CO,99,98,2
N=C(N)CCN(Cc1ccccc1)c1ccc(Cl)cc1,98,98,1
CN1CCCc2cc(NC(=O)C=Cc3ccc(-c4ccc(F)cc4F)o3)ccc2C1.O=C(O)C(F)(F)F,90,27,5
C=CCc1cc(Cc2cnc(N)nc2N)cc(CCC)c1O,90,2,54
COc1ccc2ncc(C#N)c(CCN3C[C@H](CNCc4ccccc4)[C@H](O)C3)c2n1.Cl,91,24,3

Structure (SMILES),Inhibition (Plasmodium falciparum [1]) [%],Inhibition (Plasmodium falciparum [2]) [%],Inhibition (HepG2) [%]
O=C(Nc1cccc(C(F)(F)F)c1)c1cccc(S(=O)(=O)NCC2CCCN(CC3CCCCC3)C2)c1.O=C(O)C(F)(F)F (centres undefined),99,11,17
CN1CCCN(Cc2cccc(-c3ccc(NC(=O)c4ccc(Cl)cc4)cc3)c2)CC1.O=C(O)C(F)(F)F,97,35,31
O=C(c1cc(-c2cccs2)n[nH]1)N1CCN(S(=O)(=O)c2ccc(Br)cc2)CC1,93,95,0
CC(C)(C)OC(=O)N(Cc1cc(-n2nnnc2C(F)(F)F)ccc1O)[C@H]1CCCN(C(=O)OC(C)(C)C)[C@H]1c1ccccc1,98,66,14
CN1CCN(CCCN(Cc2csc(-c3ccc(CNCc4ccccc4)cc3)n2)S(=O)(=O)c2ccc(F)cc2)CC1.O=C(O)C(F)(F)F,100,80,21
CC(=O)Nc1ccc(C(=O)Nc2cccc(-c3ccc(-c4nc5cc(F)ccc5[nH]4)cc3)c2)cn1,99,99,10
COC(=O)C(NC(=O)c1ccc(-c2ccc(-c3nc4ccccc4[nH]3)s2)cc1)c1ccc(O)cc1 (centres undefined),83,49,99
Cc1nc(-c2ccncc2)sc1C(=O)Nc1ccc(Cl)cc1C(=O)Nc1ccc(Cl)cc1,98,47,2
O=[N+]([O-])c1cccc(Nc2nccc(-c3cnn4ncccc34)n2)c1,87,74,33
CC1CCN(Cc2cccc(C(=O)NCc3ccc(F)c(-c4cccc(CN5CCN[C@@H](C)C5)c4)c3)c2)CC1.O=C(O)C(F)(F)F,91,64,26
CCn1ccc2c(N3CCCC3=O)cc(C(=O)N[C@@H](Cc3ccccc3)[C@H](O)CNCc3cccc(OC)c3)cc21,94,92,4
Cc1c(Cn2ncc(N3CCC(N)CC3)c(Cl)c2=O)cccc1NC(=O)Nc1ccc(-c2ccccc2)cc1.O=C(O)C(F)(F)F,97,43,19
O=C(c1cccc(-c2cccc(-c3nc4cc(C(F)(F)F)ccc4[nH]3)c2)c1)N1CCCCC1CN1CCC(O)C1 (centres undefined),91,100,51
CO/C(=C\C=C\c1cc2cc(Cl)c(Cl)cc2[nH]1)C(=O)NCCCNCCN(C)c1ccccc1,100,55,33
Cc1ccc2[nH]c3c(NCCN(C)C)ncnc3c2c1,99,5,9
CCCCCCCN1CC[C@@H](CCCc2ccnc3ccc(OC)cc23)[C@@H](CCN)C1.O=C(O)C(=O)O,100,11,50
COc1cccc(OC2CCN(C(=O)c3ccc(-c4ccc(N5CCCC5=O)cc4C)cc3)CC2)c1,85,80,42
O=C(Nc1cc(F)c(F)c(-c2cccnc2)c1)N1CCc2cc(Cl)c(Cl)cc21,94,9,0
